From PubChem
HCV inh: blocks hepatitis C virus; Huh7.5.1 HCVcc-Cre infection, luciferase reporter, 44 h; Potency, µM (top dose mostly 41.8 µM), without a hit: at the top dose activity change, negative = inhibition, most hits filed as inhibitors; hit rate 3.4% among 340,000; also: potency is read from the fitted curve at half-maximal effect; % is scaled to controls: 0 for no effect and ±100 for the full control effect
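Infectious HCV cell culture screen: compound-treated cells (1,000/well, pre-plated 4 h) are infected with HCVcc-Cre at roughly 0.5 moi and grown 44 h. Infection is quantified by luciferase signal after 15 min substrate incubation at room temperature.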
Sm TGR inh: inhibitors of Schistosoma mansoni thioredoxin glutathione reductase; Q962Y6; hit rate 3% among 360,000; purified TGR, DTNB reduction, TNB absorbance 405 nm; Potency, µM (titrated, usually from 114 µM), for inactives: top-dose activity change, negative = inhibition, most hits filed as inhibitors; AID 485364; also: potency is read from the fitted curve at half-maximal effect; % is scaled to controls: 0 for no effect and ±100 for the full control effect; nearly all actives have a fitted effect of over 60% in size
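TGR 20 nM + NADPH 100 uM (dispensed conc.), cpd preinc 15 min RT; start with NADPH (500 uM addition) then DTNB (15 mM addition). Kinetic TNB absorbance, 405 nm filter. Four-parameter Hill fit across titration.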
Pf growth 48h: P. falciparum growth inhibition at 48 hours (one generation). hit rate 5.9% among 310,000. P. falciparum luciferase growth in erythrocytes, 48 h. Potency, µM (series often up to 28.7 µM), for inactives: at the top dose activity change, negative = inhibition, most hits filed as inhibitors; also: potency is read from the fitted curve at half-maximal effect; % is scaled to controls: 0 for no effect and ±100 for the full control effect
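Luminescence readout; reporter = integrated firefly luciferase in P. falciparum. RBC culture at 2% hematocrit, 0.1% parasitemia final, 37 C/5% CO2; decreased signal taken as growth inhibition.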
HCMV inh: inhibitors of human cytomegalovirus | HFF cells, HCMV-luciferase reporter, 72 h; hits give low values | AID 1259415 | hit rate 4.5% among 410,000 | activity change, negative = inhibition, % at 57.5 µM; in the data active = activity change below about -60%; inconclusive = no clear call, values can overlap the other calls; inactive = above about -39%; also: % is scaled to controls: 0 for no effect and ±100 for the full control effect
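Two compound doses tested in HFFs infected with HCMV-luciferase, MOI 1 PFU/cell, 72 h at 37C. Lysate luminescence read with OneGlo; data normalized against buffer-only and 10uM Salinomycin inhibitor controls.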
SARS PLpro yeast: blocks SARS-CoV papain-like protease in a yeast assay. S. cerevisiae expressing SARS-CoV PLpro, growth rescue. Potency, µM (highest dose often 32.9 µM), for the others: top-dose activity, positive = growth rescue, most hits filed as activators. hit rate 0.19% among 330,000. AID 485353; calls by dose curve; also: potency is read from the fitted curve at half-maximal effect; 0% is about no effect; nearly all actives have a fitted effect of over 55% in size
Pf growth 96h: P. falciparum growth inhibition at 96 hour, primary screen for plastid delayed-death inhibitors | hit rate 6.9% among 320,000 | Potency, µM (series often up to 28.7 µM), without a hit: top-dose activity change, negative = inhibition, hits mostly inhibitors | P. falciparum luciferase reporter growth, 96 h; also: potency is read from the fitted curve at half-maximal effect; % is scaled to controls: 0 for no effect and ±100 for the full control effect
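Erythrocytes infected with luciferase-expressing P. falciparum were dispensed at 2% hematocrit and 0.05% parasitemia (final), then incubated with compounds 96 hours at 37 C in 5% CO2. Luminescence after detection reagent addition reported growth.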
The depositor's hits bear a star; ? = inconclusive; / = no result given; [ ] = dose if it differs, or a comment. Hits are enriched below; roughly 15% of the tested compounds scored in any of these assays. Unless noted, calls follow the shape of the dose curve; as a rule, active = well fitted curve in the direction sought with a large enough effect; inconclusive = small, poorly fitted or top-dose-only effect, or another doubt; inactive = no such curve, though single readings can be large; an effect the other way counts as inactive or inconclusive.

SMILES	HCV inh	Sm TGR inh	Pf growth 48h	HCMV inh	SARS PLpro yeast	Pf growth 96h
COc1ccc(-c2cc(OC(=O)c3cccc(Cl)c3)c3c(C)oc(C)c3c(=O)c2)cc1	/	22µM*	/	-3	/	/
O=c1c2c3c(sc2n2cnnc2n1Cc1ccccc1)CN(Cc1ccccc1)CC3	7.9µM*	-16%	10µM*	10	-9%	?
CC1(C(=O)Nc2ccccc2)CCN1C(=O)Cc1ccc(-c2ccccc2)cc1 (centres undefined)	/	/	/	-74*	/	/
CCc1ccccc1NC(=O)CSc1nc2n[nH]c(C)c2c(=N)n1-c1cccc(C)c1	/	9%	/	6	/	/
Oc1cc(Nc2ccc(N3CCCCC3)cc2)cc2cccnc12	/	-24%	0.1µM*	/	2%	0.093µM*
Cc1ccc(N2CC(C)Cn3c2nc2c3c(=O)n(Cc3cccc(Cl)c3)c(=O)n2C)cc1 (centres undefined)	/	-4%	/	6	/	/
Cc1cc(C(=O)O)ccc1-c1ccc(/C=C2\NC(=O)N(Cc3ccccc3Cl)C2=O)o1	7%	50µM*	36%	/	-1%	12%
Cc1cc(C(=O)COc2ccc(F)cc2Br)c(C)n1C	11%	-27%	-16%	13	-3%	-6%
O=C1NC(=O)C(=C2CCOC2=O)N1	/	/	/	-12	/	/
CN=C1S/C(=C\c2cccn2-c2cccc(Br)c2)C(=O)N1C	-29%	/	/	-65*	/	/
COc1cccc(N2C(=O)/C(=C\c3cccs3)NC2=S)c1	4%	?	-11%	?	-1%	9%
COc1ccc(CC(=O)OCN2C(=O)c3ccccc3C2=O)cc1	11%	2%	37%	-26	0%	14%
COc1ccc(NC(=O)C/C(C)=N/NC(=O)c2ccccn2)c(OC)c1	-5%	6%	10%	45	6%	13µM*
c1cc2c3c(cccc3c1)C(N1CCOCC1)=N2	-7%	6%	32%	24	3%	13%
CC(C)(C)c1nc2ccccc2c2nnc(SCC(=O)Nc3nc4ccccc4s3)n12	13µM*	17%	-5%	10	-1%	35%
COCCNC(=O)NC(=O)COC(=O)c1cc([N+](=O)[O-])ccc1Sc1nc(C)cs1	1%	-40%	0%	3	-1%	13%
Cc1ccc2oc(=O)c3cc(C(=O)Nc4ccccc4C(N)=O)sc3c2c1	/	-1%	/	6	/	/
N#C/C(=C\C=C\c1ccccc1)C(=O)N1CCCC1	9%	-14%	7.4µM*	?	-6%	?
Cc1ccc(CNC(=O)CCS(=O)(=O)c2ccc3c(c2)NC(=O)C(C)S3)cc1 (centres undefined)	-9%	-11%	-10%	-28	0%	-12%
O=C(Nc1ccc2oc(-c3cccnc3)nc2c1)c1ccc(-c2ccc(OC(F)(F)F)cc2)o1	/	8.9µM*	/	-9	/	/
COc1ccc(S(=O)(=O)N2C(=O)/C(=C3\SC(N)=NC3=O)c3ccccc32)cc1	?	-33%	13%	9	0%	21%
CC(=O)c1cccc(NC(=S)NC(=O)c2cccc(Cl)c2)c1	-24%	40µM*	151%	-9	-12%	-2%
Cc1cc(N2CCCCC2)nc2ccc(NC(=O)/C=C/c3ccc(OC(C)C)cc3)cc12	/	11%	/	-38	/	/
CCOC(=O)c1noc2nc(C)n(CC(=O)Nc3cc(Cl)ccc3OC)c(=O)c12	/	-5%	/	16	/	/
CCC(=O)Nn1cnc2c(c1=O)C1(CCCCC1)Cc1ccccc1-2	-23%	-1%	11%	-12	-9%	/
SMILES	HCV inh	Sm TGR inh	Pf growth 48h	HCMV inh	SARS PLpro yeast	Pf growth 96h
O=C(Nc1ccc([N+](=O)[O-])cc1)Nc1cnccn1	-21%	-3%	?	-81*	-2%	?
Nc1nc(-c2ccc(Cl)cc2)nn1C(=O)c1cccs1	8%	7%	19%	64	-2%	13µM*
O=C(Cn1ncc2ccsc2c1=O)N1CCN(c2ccc(Cl)cc2)CC1	/	0%	/	-40	/	/
O=C(Nc1cccc(C(F)(F)F)c1)c1csc([C@H]2C[C@H](O)[C@@H](CO)O2)n1	/	/	/	32	/	/
CCCOc1ccc(C2C(=O)N(C3CCCCCC3)CC(=O)N2Cc2ccc(OC)cc2)cc1OC (centres undefined)	/	-1%	/	?	/	/
COc1ccc(CCNC(=S)NC2CCN(Cc3ccccc3)CC2)cc1	?	-1%	?	-72*	-1%	?
CC(/C=C/c1ccco1)=N\NC(=O)c1cccnc1	2%	35µM*	/	-9	-2%	31%
CNc1nc(SC(C)C(=O)Nc2ccc(Cl)c(Cl)c2)nc(N2CCOCC2)n1 (centres undefined)	?	1%	-5%	24	4%	37%
CCCCNC(=O)Cn1nc(Cc2ccncc2)c2ccccc2c1=O	11%	31%	36%	-62*	0%	9.3µM*
CC(=O)N1c2ccccc2C(CBr)=CC1(C)C	-5%	13µM*	-3%	24	1%	0%
CCc1nc(SCc2ccc(Br)cc2)n[nH]1	-12%	-3%	77%	25	-5%	-7%
CC(=O)c1c(C)oc2c1cc(O)c1ccccc12	?	-4%	33%	0	-1%	28%
Cc1ccc(NC(=O)Nc2cnccn2)cc1	-7%	3%	42%	50	-1%	-24%
CCOC(=O)C1CCC(CN(Cc2ccc(OC)cc2)S(=O)(=O)c2ccc(F)c(C(=O)Nc3c(C)cccc3C)c2)CC1 (centres undefined)	/	8%	/	-12	/	/
Cc1cccc(N2CCN(S(=O)(=O)c3ccc4c(c3)NC(=O)CS4)CC2)c1C	?	7%	?	?	?	?
CN(c1ccccc1)S(=O)(=O)c1cccc(NC(=O)CCNC(=O)c2ccc(Cl)cc2)c1	?	-32%	?	77	-3%	?
O=C(Cc1ccc(Br)cc1)NC1CCN(Cc2ccccc2)CC1	10µM*	2%	-12%	?	0%	-22%
O=C(CC1C(=O)NCCN1Cc1ccccc1C(F)(F)F)NC1CCCC1 (centres undefined)	12%	40µM*	30%	33	1%	-30%
CCCCC(=O)NC(c1ccccc1Cl)c1c(O)ccc2ccccc12 (centres undefined)	-4%	-10%	10µM*	?	16%	62%
Cc1ccc2[nH]c(C(=O)O)c(-c3ccccc3)c2c1	-3%	3%	7%	41	5%	7.4µM*
